The panel holds about 79,000 compounds, 15% with a hit somewhere; the sample as a whole holds those more often. A number with no mark means an inactive call. Active and inactive are the calls of the source. Rule as the data show it: active = growth inhibition above about 70%; inactive = the rest.

Experiment [1] is described as follows: NCI Yeast Anticancer Drug Screen. Data for the rad50 strain (AID 155).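 Also: 0% = growth of vehicle-only cultures of the same strain.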 The settings on record: S. cerevisiae rad50 strain growth inhibition; at 50.0 µM; active compounds read high. An outline of the steps:
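Growth of the mutant yeast was measured after compound exposure and referenced to vehicle-treated cultures.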

A short description of experiment [2]: NCI Yeast Anticancer Drug Screen. Data for the mec2-1 strain (AID 157). The settings on record: S. cerevisiae mec2-1 strain, at 50.0 µM, active compounds read high. A digest of the protocol:
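Compounds were applied to mec2-1 yeast cells. Their growth was then compared with that of vehicle-treated cultures to give growth inhibition.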

A short description of experiment [3]: NCI Yeast Anticancer Drug Screen. Data for the sgs1 mgt1 strain (AID 161).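 Also: 0% = growth of cultures given vehicle only.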 The settings on record: S. cerevisiae sgs1 mgt1 strain, at 50.0 µM, active compounds read high. A digest of the protocol:
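Growth of a repair-deficient yeast mutant was monitored after compound treatment and expressed as inhibition relative to vehicle-treated cultures.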

The nature of experiment [4]: NCI Yeast Anticancer Drug Screen. Data for the cln2 rad14 strain (AID 165).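 Also: 0% = growth equal to vehicle treated cultures.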 The following applies: S. cerevisiae cln2 rad14 strain, at 50.0 µM, active compounds read high. A digest of the protocol:
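Strain: cln2 rad14 yeast, altered in cell cycle control and DNA damage repair. Read-out: growth inhibition vs vehicle.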

Experiment [5] is described as follows: NCI Yeast Anticancer Drug Screen. Data for the bub3 strain (AID 167). The following applies: S. cerevisiae bub3 mutant strain, at 50.0 µM, active compounds read high. A digest of the protocol:
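Whole-cell yeast assay. The mutant strain was incubated with compounds, and growth inhibition was determined by comparison with vehicle-treated cells.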

The nature of experiment [6]: NCI Yeast Anticancer Drug Screen. Data for the mlh1 rad18 strain (AID 175). The following applies: S. cerevisiae mlh1 rad18 strain growth inhibition; at 50.0 µM; active compounds read high. A digest of the protocol: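 A repair-deficient yeast strain is exposed to test compound, and growth is scored relative to vehicle-treated controls.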

Take `CCN(CC)C(=O)Sc1ccc(SC(=O)N(CC)CC)cc1`: the growth inhibition in experiment [1] is -5%; in experiment [2] it was 12.6%; in experiment [3], -2.05%; in experiment [4], -5.65%; in experiment [5], -3.3%; in experiment [6], -6.4%.

As for `[CH3][Ge]([Cl])([c]1ccccc1)[c]1cccc2ccccc12` (stereo not given), the growth inhibition in experiment [1] is 25.2%; in experiment [2], 12.4%; in experiment [3], 10.8%; in experiment [4], 10.2%; in experiment [5] it was -0.15%; in experiment [6], 7.5%.

As for `COc1ccccc1C1CC(c2ccccc2)=Nc2ccccc2S1` (stereo not given), the growth inhibition in experiment [1] was -3.95%; in experiment [2], -45.2%; in experiment [3], 1.25%; in experiment [4] it was 5.95%; in experiment [5], -30.8%; in experiment [6], -1.05%.

As to `O=C(O)c1ccc2sc3ccccc3c(=O)c2c1`, the growth inhibition in experiment [1] was 14.9%; in experiment [2] it was 32.8%; in experiment [3], 33.3%; in experiment [4] it was -21.2%; in experiment [5], 21.7%; in experiment [6], 39%.

As for `CC1(C)C2CC(NC(=O)c3ccc([N+](=O)[O-])cc3)C1C2` (stereo not given), the growth inhibition in experiment [1] was 18.6%; in experiment [2], 4.6%; in experiment [3] it was -1.5%; in experiment [4], -4.9%; in experiment [5], 3.25%; in experiment [6], 11.9%.

In the case of `c1ccc(-c2nnnn2-c2ccccc2)cc1`, the growth inhibition in experiment [1] was -0.5%; in experiment [2], -2.8%; in experiment [3] it was 7.9%; in experiment [4], -7.5%; in experiment [5], 5.4%; in experiment [6] it was 17.7%.

Regarding `CCOC(=O)C/C(C)=C1/N=C(c2ccccc2)OC1=O`, the growth inhibition in experiment [1] was 28.9%; in experiment [2], 7.85%; in experiment [3] it was 23.2%; in experiment [4] it was 14.8%; in experiment [5] it was 37%; in experiment [6], 30.8%.

Turning to `Nc1cc(=O)[nH]c(SC2OC(CO)C(O)C2O)n1` (stereo not given), the growth inhibition in experiment [1] is 29.1%; in experiment [2], -9.6%; in experiment [3], 9%; in experiment [4] it was -44.1%; in experiment [5] it was 0.1%; in experiment [6] it was 17.6%.

Consider `CN(C)c1ccc(S(=O)(=O)c2ccc(N(C)C)c([N+](=O)[O-])c2)cc1[N+](=O)[O-]`, for which the growth inhibition is 24% in experiment [1]; -9.65% in experiment [2]; -9.8% in experiment [3]; 0.45% in experiment [4]; 3.65% in experiment [5]; -30.9% in experiment [6].

With `N=C1C=Cc2ccccc2/C1=N/N=c1/ccccn1O`, the growth inhibition in experiment [1] is 72.2% (active); in experiment [2], 91.6% (active); in experiment [3], 73.5% (active); in experiment [4], 51.7%; in experiment [5] it was 98.3% (active); in experiment [6], 78.2% (active).

`COc1cccc2c1CCC1(O)OC(=O)CC21` (stereo not given): the growth inhibition in experiment [1] was -17.4%; in experiment [2] it was 5.15%; in experiment [3], -20.5%; in experiment [4], 2.1%; in experiment [5], -6.5%; in experiment [6] it was -15.1%.

In the case of `O=C(NC[N+]12CCO[B-]1(c1ccccc1)OCC2)c1ccccc1O` (stereo not given), the growth inhibition in experiment [1] is 25.9%; in experiment [2], -8.4%; in experiment [3] it was 4.7%; in experiment [4], 13.3%; in experiment [5] it was -0.75%; in experiment [6], 10.5%.

As to `COc1cc2c(cc1OC)C(c1ccccc1)ON(C)CC2` (stereo not given), the growth inhibition in experiment [1] is -4.15%; in experiment [2], -1.7%; in experiment [3], -3.35%; in experiment [4], -13.4%; in experiment [5], 1.45%; in experiment [6] it was 1.35%.

Turning to `CCC(C)c1cc(CN(C)C)cc(C(C)CC)c1O` (stereo not given), the growth inhibition in experiment [1] was 13.1%; in experiment [2], 1.1%; in experiment [3], 16.4%; in experiment [4] it was 13.8%; in experiment [5], 3.2%; in experiment [6] it was 9.05%.

`O=C(Nc1cc(C(F)(F)F)ccc1Cl)N(Cc1ccccc1)c1ccccc1`: the growth inhibition is -10.3% in experiment [1]; -15.9% in experiment [2]; -1.35% in experiment [3]; -74.2% in experiment [4]; -8.2% in experiment [5]; -8.7% in experiment [6].

Take `Cc1ccc(S(=O)(=O)OC/C(=C(/c2ccccc2)c2ccc(Cl)cc2)c2ccccc2)cc1`: the growth inhibition in experiment [1] is 96.8% (active); in experiment [2] it was 97.5% (active); in experiment [3] it was 95.8% (active); in experiment [4] it was 87.3% (active); in experiment [5], 95.3% (active); in experiment [6], 96.6% (active).

Turning to `CC(C)CNc1ncnc2c1cnn2C`, the growth inhibition in experiment [1] is -1.65%; in experiment [2], 2.9%; in experiment [3], -1.65%; in experiment [4], -3.15%; in experiment [5] it was 9.8%; in experiment [6], -8.45%.

`CCCNc1nc(N)[nH]c(=O)c1NC=O`: the growth inhibition in experiment [1] is 2.45%; in experiment [2], -9.25%; in experiment [3] it was -6.7%; in experiment [4], -12.3%; in experiment [5], -15%; in experiment [6], -0.85%.

For `Cn1c(=O)ccc2c1nc1ccccc1[n+]2[O-]`, the growth inhibition was -6.25% in experiment [1]; 4.65% in experiment [2]; -6.7% in experiment [3]; -30.8% in experiment [4]; 4.75% in experiment [5]; -11.8% in experiment [6].

Regarding `CC12CCC(O)CC1=CCC1C2CCC2(C)C(C(=O)O)=CCC12` (stereo not given), the growth inhibition is 1.3% in experiment [1]; 46.5% in experiment [2]; 29.6% in experiment [3]; 21.8% in experiment [4]; 49.1% in experiment [5]; 34.5% in experiment [6].

For the origin of these results see PubChem BioAssay (NCI).
